Assay outcomes (PubChem BioAssay)
Compounds with a hit are over-represented: about 2.3% of the library has one in this group of screens.
PLC-beta3 inh – inhibitors of human phospholipase C beta3; actives 0.18% (n = 370,000); inhibition, % at 12.2 µM; Q01970; AID 720704; Purified PLC-beta3, fluorogenic substrate, fluorescence; in the data active means inhibition above about 11%;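 further: 0% = median of compound wells on plate and 100% = full blocker control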
PLCg1 inh – inhibitors of human phospholipase C gamma1 | actives 0.84% (n = 370,000) | purified PLC-gamma1, fluorogenic substrate, fluorescence | P19174 | inhibition, % at 12.2 µM | AID 720700; in the data active means inhibition above about 9.5%
Target sequence (P19174 whole entry, looked up): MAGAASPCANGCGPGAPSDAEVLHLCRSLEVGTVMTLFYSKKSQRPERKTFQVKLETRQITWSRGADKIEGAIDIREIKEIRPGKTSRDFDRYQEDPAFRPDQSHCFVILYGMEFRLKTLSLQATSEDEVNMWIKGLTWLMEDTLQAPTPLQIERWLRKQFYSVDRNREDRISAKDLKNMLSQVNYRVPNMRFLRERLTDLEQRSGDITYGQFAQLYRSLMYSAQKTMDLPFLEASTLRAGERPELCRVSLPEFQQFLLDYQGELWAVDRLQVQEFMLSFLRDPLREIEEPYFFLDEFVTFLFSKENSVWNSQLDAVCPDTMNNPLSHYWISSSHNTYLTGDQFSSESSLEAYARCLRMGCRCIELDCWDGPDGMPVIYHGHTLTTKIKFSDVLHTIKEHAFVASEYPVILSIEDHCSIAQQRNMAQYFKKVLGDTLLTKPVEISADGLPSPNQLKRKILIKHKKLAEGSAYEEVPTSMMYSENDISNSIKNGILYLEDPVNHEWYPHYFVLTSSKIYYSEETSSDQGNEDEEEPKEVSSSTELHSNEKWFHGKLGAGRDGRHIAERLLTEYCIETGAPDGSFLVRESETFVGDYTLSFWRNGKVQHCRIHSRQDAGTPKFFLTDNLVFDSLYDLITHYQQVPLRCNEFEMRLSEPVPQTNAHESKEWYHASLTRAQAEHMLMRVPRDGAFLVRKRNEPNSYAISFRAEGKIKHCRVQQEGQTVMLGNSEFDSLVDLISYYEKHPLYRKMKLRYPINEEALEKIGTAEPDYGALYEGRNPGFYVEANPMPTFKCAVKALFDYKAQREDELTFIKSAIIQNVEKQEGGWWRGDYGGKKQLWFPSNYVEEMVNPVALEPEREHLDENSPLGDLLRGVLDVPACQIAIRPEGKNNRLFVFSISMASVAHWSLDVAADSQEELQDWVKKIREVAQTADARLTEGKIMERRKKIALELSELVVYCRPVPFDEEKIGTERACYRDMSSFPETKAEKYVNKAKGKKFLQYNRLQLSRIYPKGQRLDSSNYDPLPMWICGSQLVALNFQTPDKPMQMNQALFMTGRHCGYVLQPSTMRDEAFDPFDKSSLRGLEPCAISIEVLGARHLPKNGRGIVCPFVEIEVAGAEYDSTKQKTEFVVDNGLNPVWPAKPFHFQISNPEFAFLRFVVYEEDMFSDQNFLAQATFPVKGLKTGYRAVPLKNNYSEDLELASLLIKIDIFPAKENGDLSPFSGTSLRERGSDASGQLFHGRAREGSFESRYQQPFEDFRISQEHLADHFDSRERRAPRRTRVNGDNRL
LEDGF integ inh – blocks HIV-1 LEDGF/p75-dependent DNA integration | inhibition, % at 3.7 µM | AID 743269 | TR-FRET IN-LEDGF/p75 DNA integration, Eu/Cy5 | actives 0.64% (n = 370,000);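 active means inhibition above the screen-wide mean plus 3 SD, cut at about 13% in these data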;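 further: signal is the Cy5 over europium emission ratio at 671 and 618 nm; 0% = plate median of compound wells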
MBD2 inh – MBD2-methylated oligo binding inhibition; Q9UBB5; TR-FRET, MBD2 binding to methylated oligonucleotide; inhibition, % at 4.4 µM; actives 0.31% (n = 370,000); AID 686964; in the data active means inhibition above about 13%
UHRF1 binding – blocks human UHRF1 binding to methylated DNA. Q96T88. UHRF1 binding to methylated oligo, TR-FRET. inhibition, % at 4.4 µM. actives 0.75% (n = 370,000). AID 687016; in the data active means inhibition above about 21%;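 further: UHRF1 SRA domain binding a hemimethylated CpG hairpin DNA probe; 0% = median of test compound wells and 100% = reference inhibitor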
* = called active by the depositor.

SMILES | PLC-beta3 inh | PLCg1 inh | LEDGF integ inh | MBD2 inh | UHRF1 binding
C[C@H]1C2CC(OC(=O)NCCCc3ccccc3)C(C2)[C@H]2CCCCN21 (some centres not stated) | -1 | -1 | -3 | 2 | 0
Cc1ccc(S(=O)(=O)N2CCN(C(C)C(=O)N3CCCc4ccccc43)CC2)cc1 (configuration not stated) | 0 | -2 | 0 | 1 | 27*
Cc1c(COC(=O)NC(C)C)c(COC(=O)NC(C)C)c2n1CS(=O)(=O)C2 | 1 | 1 | -5 | 4 | 26*
CN(CCOc1ccccc1)C(=O)c1ccc2c(c1)OCO2 | -8 | 3 | -9 | 1 | 2
COc1ccc(C2=NNC(=O)CC2)cc1 | 1 | 2 | 2 | 0 | 23*
CCOC(=O)c1ccc(NC(=O)c2cc(OC)c(OC)c(OC)c2Br)cc1 | -2 | -2 | 0 | 0 | -4
COc1ccc(NC(=O)CN2CCN(S(=O)(=O)N(C)C)CC2)cc1 | -4 | -3 | 1 | -2 | 0
CC(C)CCN(C)C1CCN(C(=O)Nc2ccccc2)CC1 | 3 | -2 | -1 | 1 | 1
CCCN(C)C[C@H]1Oc2cc(C#Cc3ccc(F)cc3)ccc2S(=O)(=O)N([C@H](C)CO)C[C@@H]1C | -9 | -5 | -5 | 14* | 22*
COc1cccc(OC)c1C(=O)Oc1ccc2c(c1)O/C(=C\c1ccncc1)C2=O | -4 | -2 | 0 | -5 | 37*
COc1ccccc1N1CCN(C(=O)c2ccc3c(c2)CCN3S(C)(=O)=O)CC1 | -4 | 3 | 3 | -2 | 0
COc1cccc(C(=O)Nc2ccccc2-c2ccccc2)c1 | -3 | 6 | 7 | 8 | 22*
C[C@@H]1CN([C@@H](C)CO)C(=O)c2cc(Br)cnc2O[C@H]1CN(C)C(=O)CCN1CCCCC1 | 2 | -1 | 1 | -1 | -2
O=C(CCc1ccncc1)N1CCCC(Nc2ccc(F)cc2)C1 (configuration not stated) | -3 | -4 | 1 | -7 | 0
Cc1nc2sc(C(=O)O)c(N)c2c2c1COC(C)(C)C2 | -18 | -15 | 0 | -1 | -2
Cn1cc(CN2CCN(CC(C)(C)C)C(CCO)C2)c2ccccc21 (configuration not stated) | -5 | -1 | 1 | 2 | 1
O=C(Nc1ccc(Cc2ccncc2)cc1)c1cccc([N+](=O)[O-])c1 | 1 | 4 | 4 | -4 | 0
CC1CCCC(NC(=O)COC(=O)Cc2c[nH]c3ccccc23)C1C (configuration not stated) | 2 | 0 | 1 | 2 | 4
CS(=O)(=O)N[C@@H]1C[C@@H]2O[C@H](CO)CC[C@@H]2O[C@@H]1CCc1ccc(-c2ccccc2F)cc1 | 3 | 3 | 3 | -1 | 0
CCOC(=O)c1sc(SC)nc1N | -3 | 2 | 0 | -4 | -1
O=C1NN(c2ccccc2)C(=O)/C1=C/c1ccc(-c2ccc(Cl)c(C(=O)O)c2)o1 | -3 | -4 | 5 | 0 | 23*
CCOc1ccc2nc(N3C(=O)C(O)=C(C(=O)c4ccco4)C3c3ccco3)sc2c1 (configuration not stated) | -48 | -28 | 18* | -4 | 7
O=C(Cn1nnc(-c2ccccc2)n1)Nc1cccc(S(=O)(=O)N2CCOCC2)c1 | -4 | 3 | 1 | 4 | 29*
Cc1ccc(/C=C/C(=O)N2CCc3ccccc32)o1 | -4 | -4 | 9 | 13 | 31*
COc1ccc(NC(=O)/C(Cl)=C(/Cl)S(=O)(=O)Cc2ccccc2)cn1 | 7 | 10* | 10 | 0 | 1
SMILES | PLC-beta3 inh | PLCg1 inh | LEDGF integ inh | MBD2 inh | UHRF1 binding
Cc1ccccc1/C=N/Nc1nc2ccccc2[nH]1 | -16 | -13 | -2 | -2 | -2
Cc1onc(-c2c(Cl)cccc2Cl)c1C(=O)OCC(=O)c1ccccc1 | -9 | 0 | 2 | 4 | 52*
Cc1ccc(NC(=O)c2cc(S(=O)(=O)NCC3CCCO3)ccc2F)cc1 (configuration not stated) | 5 | 7 | 1 | -1 | 45*
Cc1nn(-c2ccccc2)c2sc(C(=O)NC3CCCC3)cc12 | -3 | -3 | 0 | 1 | -1
Nc1[nH]c(C(=O)c2ccccc2)c(-c2cccc3ccccc23)c1C(=O)c1c(-c2ccccc2)[nH]c2ccccc12 | -48 | -34 | -4 | 2 | 2
C[C@@H]1CN([C@@H](C)CO)C(=O)CCCn2nncc2CO[C@@H]1CN(C)C(=O)Nc1ccccc1C(F)(F)F | 0 | -2 | -4 | -1 | 22*
O=C(/C=C/c1ccco1)Nc1cccc(NC(=O)/C=C/c2ccco2)n1 | -50 | -47 | 11 | 11 | 21*
COc1ccccc1C(NC(=O)C1CCN(CCOc2ccc(Cl)cc2)CC1)c1ccccn1 (configuration not stated) | 8 | 6 | 2 | -2 | 1
O=C1COc2ccc(C(=O)COC(=O)CNS(=O)(=O)c3cccc(F)c3)cc2N1 | -8 | 0 | 3 | 18* | 20
CC(C)NC(=O)C1(C)CN(S(C)(=O)=O)CC(=O)N1CCOc1ccccc1 (configuration not stated) | 2 | 3 | 3 | -5 | 40*
Cc1ccc(S(=O)(=O)NCc2ccccc2)cc1C(=O)N(C)CC(=O)Nc1ccccc1Br | -5 | 0 | -5 | 1 | 22*
COC(=O)[C@]12C[C@H](CC(=O)NCc3cccs3)C(=O)N(Cc3ccc(Cl)cc3Cl)C1=C[C@H](COCc1ccccc1)O[C@@H]2C | 1 | 1 | 1 | -4 | -2
CCn1c(SCC(=O)Nc2ccc(C(C)C)cc2)nnc1-c1ccc(C(C)(C)C)cc1 | 0 | 2 | -2 | 0 | -1
CC(C)C[C@@H](CNCC(=O)[C@H](C)NC(=O)c1[nH]cnc1C(=O)N[C@@H](C)CN)NC(=O)c1nc[nH]c1C(=O)N[C@@H](C)C(=O)O | -2 | 2 | -3 | 12 | 22*
COc1ccccc1NS(=O)(=O)c1cccc(C(=O)N2CCCCCCC2)c1 | -5 | -1 | -2 | -2 | -2
COc1ccc(S(=O)(=O)N2CCSC2c2ccccc2)cc1 (configuration not stated) | 1 | 1 | 1 | 2 | 69*
C=CCN1[C@H](Cc2ccccc2)COc2cccc(N3CCCC3)c2S1(=O)=O | -2 | -1 | 0 | 0 | 2
C/C(=N/NC(=O)C1CC1(c1ccccc1)c1ccccc1)c1cccs1 (configuration not stated) | -1 | -2 | 3 | -1 | -4
OCCN1CCN(CCCN2c3ccccc3CCc3ccccc32)CC1 | 6 | 13* | 2 | -2 | 1
O=C(Nc1ccccc1Cl)c1cc(C2CCCN(C(=O)c3ccccc3)C2)on1 (configuration not stated) | 11* | 7 | -1 | 1 | -2
Cc1cc(C)cc(C(=O)OCCN(C)C2CN(Cc3cn(Cc4ccccc4C(F)(F)F)nn3)S(=O)(=O)C2)c1 (configuration not stated) | 3 | 1 | -3 | 8 | 12
CC(C)(C)[C@@H]1C=C(C(=O)NC2CC2)O[C@H](OCc2ccc(CO)cc2)C1 | 0 | 0 | 0 | 7 | 37*
Cc1ccc(OC[C@@H](O)CN2CCC(C(O)(c3ccccc3)c3ccccc3)CC2)cc1 | 0 | -1 | -1 | 3 | 1
CCCN(CCO)CCCc1ccccc1 | 0 | 4 | 89* | 1 | -1
O=C(O)CC1CCC(=C(Cl)Cl)C1 (configuration not stated) | 1 | 0 | -1 | -2 | 1
